The source of these data is PubChem BioAssay (Tox21).

Inconclusive results are not listed. Values without a mark were called inactive. Activity calls are given as the source filed them. Calls come from the whole dose curve; as a rule, active = well fitted inhibition curve with a large enough effect in the repeat runs; inconclusive = weak or mixed curves; inactive = flat fitted curve, though single readings scatter.
% is set by controls: 0 for no effect and ±100 for the full control effect.

The target of the test is Luciferin 4-monooxygenase (Photinus pyralis) (UniProt P08659). Kind of test: qHTS assay to identify small molecule inhibitors of firefly luciferase (AID 1224835). Note: nearly all actives have a fitted effect of over 25% in size. The settings on record: purified P. pyralis luciferase, luminescence inhibition; series mostly up to 115 µM; activity change, negative = inhibition: at the top concentration. From the text: U.S. Tox21 Program National Center for Advancing Translational Sciences [NCATS] NIH Chemical Genomics Center [NCGC] U.S. Environmental Protection Agency [EPA] National Institutes of Environmental Health Sciences [NIEHS] National Toxicology Program [NTP] U.S. Food and Drug Administration [FDA] Tox21 Assay Overview: Firefly (Photinus pyralis) luciferase is one of the most commonly used transcriptional reporters. Firefly luciferase reporter-gene assays are generally considered one of the most sensitive assay types (Wood, 1995; Wood, 1998). However, it was initially observed, in 1991, by Thompson et al., that compounds that resemble the substrates of firefly luciferase (FLuc) can act as competitive inhibitors of the enzyme, and that these compounds, upon interaction with luciferase in the cell, can actually stabilize the protein and increase its half-life. Previous profiling work by other groups to determine the prevalence of compounds that affect FLuc enzymatic activity (PubChem AID 411) identified that ~3% of the MLSMR library (then at ~72K) inhibited FLuc. […] Thus the Tox21 10K library is profiled for activity against FLuc using a biochemical assay of purified FLuc and KM concentrations of FLuc substrates (D-luciferin and ATP).
Luciferin 4-monooxygenase (Photinus pyralis), sequence (P08659 whole entry, looked up): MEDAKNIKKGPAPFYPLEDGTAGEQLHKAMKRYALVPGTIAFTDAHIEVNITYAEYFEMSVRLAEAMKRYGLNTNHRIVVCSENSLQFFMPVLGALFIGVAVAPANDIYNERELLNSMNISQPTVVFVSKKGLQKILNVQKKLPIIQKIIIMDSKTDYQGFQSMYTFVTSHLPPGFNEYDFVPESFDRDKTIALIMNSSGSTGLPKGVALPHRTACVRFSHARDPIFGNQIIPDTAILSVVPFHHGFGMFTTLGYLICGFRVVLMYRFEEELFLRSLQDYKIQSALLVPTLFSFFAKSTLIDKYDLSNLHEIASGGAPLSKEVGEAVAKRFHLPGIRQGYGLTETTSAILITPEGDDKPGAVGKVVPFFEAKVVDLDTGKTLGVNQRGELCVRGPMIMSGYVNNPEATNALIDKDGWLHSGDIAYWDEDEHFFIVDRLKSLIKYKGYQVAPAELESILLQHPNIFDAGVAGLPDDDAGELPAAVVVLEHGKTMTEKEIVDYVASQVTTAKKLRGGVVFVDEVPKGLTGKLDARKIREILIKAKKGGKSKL
These assay plates were then treated with 23nL of compound or DMSO using a Kalypsys pin tool, which allows for delivery of a 6-point interplate titration of each compound to the assay plate (quantitative HTS.) 1 uL of firefly luciferase mix (containing 50 mM Tris acetate, pH 7.6, 0.04 uM P. pyralis luciferase, 0.01% Tween, 0.05% BSA and dH2O) was then delivered by FRD to each well. Luciferase activity was then measured using a ViewLux CCD imager.
For orientation: Quantitative high-throughput screening tests each substance at several concentrations.
As for `CCc1nccnc1C`, the “activity change, negative = inhibition” value is 0.983%.

For the molecule `CC(C)SCc1ccco1`, the “activity change, negative = inhibition” value was 1.14% [at 52.9 µM].

`C[Si]1(C)N[Si](C)(C)N[Si](C)(C)N1`: the “activity change, negative = inhibition” value was -0.183%.

For `Nc1ccc(S(=O)(=O)NC(=O)c2ccccc2)cc1`, the “activity change, negative = inhibition” value is -4.38% [at 52.9 µM].

With `CN(C)CCCNCCC#N`, the “activity change, negative = inhibition” value was -0.226%.

Consider `O=C(O)CCNC(=O)c1ccccc1`, for which the “activity change, negative = inhibition” value was 4.53% [at 52.9 µM].

Take `OC[C@@H](O)[C@H](O)[C@@H](O)[C@@H](O)CO`: the “activity change, negative = inhibition” value was 0.464%.

Consider `Cc1oc(=O)oc1CN1CCN(c2cc3c(cc2F)c(=O)c(C(=O)O)c2n3C(C)S2)CC1` (stereo not given), for which the “activity change, negative = inhibition” value was 1.28% [at 52.9 µM].

As for `C=CCOc1c(Br)cc(Br)cc1Br`, the “activity change, negative = inhibition” value is 2.04%.

Take `NC(=O)NNC(N)=O`: the “activity change, negative = inhibition” value was 5.69%.

As for `CO[Si](CCCS)(OC)OC`, the “activity change, negative = inhibition” value was 3.54%.

For the molecule `CC1(N)CCC(C(C)(C)N)CC1` (stereo not given), the “activity change, negative = inhibition” value is 8.12%.

For `C[N+](C)(C)CC(O)CCl` (stereo not given), the “activity change, negative = inhibition” value is -1.64%.

`CC1CCC(C(C)(C)S)C(=O)C1` (stereo not given): the “activity change, negative = inhibition” value is 3.39%.

`CCS(=O)(=O)CCn1c([N+](=O)[O-])cnc1C`: the “activity change, negative = inhibition” value was 1.48% [at 52.9 µM].

As to `CCCCCC1Nc2cc(C(F)(F)F)c(S(N)(=O)=O)cc2S(=O)(=O)N1` (stereo not given), the “activity change, negative = inhibition” value is 3.36% [at 52.9 µM].

Regarding `CCCO`, the “activity change, negative = inhibition” value was 2.92%.

As to `COC(=O)CCC(=O)O`, the “activity change, negative = inhibition” value was 2.37%.

With `Nc1cc(C(=O)O)ccc1Cl`, the “activity change, negative = inhibition” value was 2.99%.

With `CN(C1CCCCC1)S(=O)(=O)c1ccccc1N`, the “activity change, negative = inhibition” value is -13.8%.

With `C[C@H](CCC(=O)O)[C@H]1CC[C@H]2[C@@H]3[C@H](O)C[C@@H]4C[C@H](O)CC[C@]4(C)[C@H]3C[C@H](O)[C@]12C`, the “activity change, negative = inhibition” value is -0.488% [at 52.9 µM].

In the case of `CCCCCCCCCCCCOC(C)=O`, the “activity change, negative = inhibition” value was -0.0161%.

With `CCCCCCCCCCCCC`, the “activity change, negative = inhibition” value is 0.456%.

With `CC1=CC[C@H](CC=O)C1(C)C`, the “activity change, negative = inhibition” value is -4.53%.

Take `Nc1nc(=O)n([C@@H]2O[C@H](CO)[C@@H](O)[C@@H]2F)cc1I`: the “activity change, negative = inhibition” value is -2.97% [at 52.9 µM].

As to `CCC(CO)CO`, the “activity change, negative = inhibition” value is 1.69%.

Turning to `CCC(C)(CCC(C)C)C(=O)[O-].CCC(C)(CCC(C)C)C(=O)[O-].[Zn+2]` (stereo not given), the Potency is 25.2 µM (active).

For the molecule `Nc1cc(Cl)cc(S(=O)(=O)O)c1O`, the “activity change, negative = inhibition” value is -6.03%.

As to `F[Si-2](F)(F)(F)(F)F`, the “activity change, negative = inhibition” value is 5.83%.

Turning to `O=C(O)c1ccc(OCCN2CCCCC2)cc1`, the “activity change, negative = inhibition” value is 0.25% [at 52.9 µM].

Consider `CC(=O)Nc1ccc(C)cc1`, for which the “activity change, negative = inhibition” value was 0.299%.

With `O=C1NC2NC(=O)NC2N1` (stereo not given), the “activity change, negative = inhibition” value is 2.48%.

In the case of `CCCCC(=O)N(C)C`, the “activity change, negative = inhibition” value is -0.363%.

With `CCCC(C)CC` (stereo not given), the “activity change, negative = inhibition” value was 1.91%.

For the molecule `CC(C)C(=O)c1ccccc1`, the “activity change, negative = inhibition” value is 4.2%.

`Cc1ncc([N+](=O)[O-])n1CC(O)CCl` (stereo not given): the “activity change, negative = inhibition” value was -1.25% [at 52.9 µM].

As for `CCOC(=O)CCCCCCCCC(=O)OCC`, the “activity change, negative = inhibition” value is -1.38%.

Consider `CCN(CCO)c1cccc(C)c1`, for which the “activity change, negative = inhibition” value was -0.646%.

`Cc1nc2ccccc2c(=O)o1`: the “activity change, negative = inhibition” value is -0.331%.

For `NC(Cc1c[nH]c2ccccc12)C(=O)O` (stereo not given), the “activity change, negative = inhibition” value was -1.15% [at 52.9 µM].
